The values that follow come from ChEMBL document CHEMBL1961873, “Compounds: GSK PKIS; Assays: Nanosyn kinase panel” (2012).

Assay [1] concerns the target Casein kinase I isoform gamma-2 (Homo sapiens) (UniProt P78368). To be noted: at 1 µM.
The target of assay [2] is Casein kinase I isoform gamma-3 (Homo sapiens) (UniProt Q9Y6M4). Particulars: at 0.1 µM.
The target is the same in assay [3]. Particulars: at 1 µM.
For assay [4], the target named is Cyclin-dependent kinase 1 (Homo sapiens) (UniProt P06493). Particulars: at 0.1 µM.
Chain of Cyclin-dependent kinase 1 (Homo sapiens) (P06493 whole entry, looked up): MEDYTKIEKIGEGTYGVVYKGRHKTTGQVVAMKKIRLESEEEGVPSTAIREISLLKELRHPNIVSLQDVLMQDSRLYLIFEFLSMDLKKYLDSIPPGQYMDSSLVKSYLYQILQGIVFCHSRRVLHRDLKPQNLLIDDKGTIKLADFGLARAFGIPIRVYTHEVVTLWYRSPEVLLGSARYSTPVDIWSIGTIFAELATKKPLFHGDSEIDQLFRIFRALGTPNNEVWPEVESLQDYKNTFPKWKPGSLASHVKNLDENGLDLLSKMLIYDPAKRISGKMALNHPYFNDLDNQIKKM
Assay [5] has the same target. Particulars: at 1 µM.
In assay [6] the target is Cyclin-dependent kinase 2 (Homo sapiens) (UniProt P24941). Particulars: at 0.1 µM.
Assay [7] shares this target. Particulars: at 1 µM.
The target is the same in assay [8]. To be noted: at 0.1 µM. This is another data set of the same source.
The target is the same in assay [9]. Particulars: at 1 µM. This is another data set of the same source.
The target of assay [10] is CDK3/Cyclin E (Homo sapiens) (UniProt P24864+Q00526). Particulars: at 0.1 µM.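 Note: reported percentages are mean inhibition values.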
Chain of CDK3/Cyclin E (Homo sapiens) (P24864 whole entry, looked up): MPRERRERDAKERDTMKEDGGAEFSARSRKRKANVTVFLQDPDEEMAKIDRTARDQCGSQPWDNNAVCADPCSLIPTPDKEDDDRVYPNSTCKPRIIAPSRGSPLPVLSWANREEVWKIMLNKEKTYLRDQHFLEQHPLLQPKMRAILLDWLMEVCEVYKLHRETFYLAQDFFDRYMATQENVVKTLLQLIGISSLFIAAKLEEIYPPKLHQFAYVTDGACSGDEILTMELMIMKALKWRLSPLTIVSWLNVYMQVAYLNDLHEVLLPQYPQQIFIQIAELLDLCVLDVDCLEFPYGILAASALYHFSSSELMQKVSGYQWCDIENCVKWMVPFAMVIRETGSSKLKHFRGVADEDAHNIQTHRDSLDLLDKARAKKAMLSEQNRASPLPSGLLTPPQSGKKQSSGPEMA
Chain of CDK3/Cyclin E (Homo sapiens) (Q00526 whole entry, looked up): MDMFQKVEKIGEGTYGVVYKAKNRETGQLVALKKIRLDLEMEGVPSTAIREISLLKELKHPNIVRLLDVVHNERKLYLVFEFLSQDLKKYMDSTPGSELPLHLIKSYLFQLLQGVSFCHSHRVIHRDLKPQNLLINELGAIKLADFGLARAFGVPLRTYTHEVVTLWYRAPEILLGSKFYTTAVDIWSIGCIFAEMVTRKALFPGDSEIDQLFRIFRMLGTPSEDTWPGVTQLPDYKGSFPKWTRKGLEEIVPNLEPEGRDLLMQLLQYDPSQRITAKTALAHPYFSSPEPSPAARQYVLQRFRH

Chain of Casein kinase I isoform gamma-2 (Homo sapiens) (P78368 whole entry, looked up, canonical isoform): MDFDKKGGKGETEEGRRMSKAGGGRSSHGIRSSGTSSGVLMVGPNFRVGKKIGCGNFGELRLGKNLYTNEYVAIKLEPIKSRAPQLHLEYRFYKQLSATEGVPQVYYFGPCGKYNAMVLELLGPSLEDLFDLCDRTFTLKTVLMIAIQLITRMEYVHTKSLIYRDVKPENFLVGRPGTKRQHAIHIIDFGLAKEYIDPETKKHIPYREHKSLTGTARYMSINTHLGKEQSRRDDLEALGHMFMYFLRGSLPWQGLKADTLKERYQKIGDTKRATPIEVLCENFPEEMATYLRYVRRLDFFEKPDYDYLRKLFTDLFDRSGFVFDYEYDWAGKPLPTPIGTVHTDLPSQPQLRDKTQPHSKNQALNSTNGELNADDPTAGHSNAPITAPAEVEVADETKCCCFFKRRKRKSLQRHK
Chain of Casein kinase I isoform gamma-3 (Homo sapiens) (Q9Y6M4 whole entry, looked up, canonical isoform): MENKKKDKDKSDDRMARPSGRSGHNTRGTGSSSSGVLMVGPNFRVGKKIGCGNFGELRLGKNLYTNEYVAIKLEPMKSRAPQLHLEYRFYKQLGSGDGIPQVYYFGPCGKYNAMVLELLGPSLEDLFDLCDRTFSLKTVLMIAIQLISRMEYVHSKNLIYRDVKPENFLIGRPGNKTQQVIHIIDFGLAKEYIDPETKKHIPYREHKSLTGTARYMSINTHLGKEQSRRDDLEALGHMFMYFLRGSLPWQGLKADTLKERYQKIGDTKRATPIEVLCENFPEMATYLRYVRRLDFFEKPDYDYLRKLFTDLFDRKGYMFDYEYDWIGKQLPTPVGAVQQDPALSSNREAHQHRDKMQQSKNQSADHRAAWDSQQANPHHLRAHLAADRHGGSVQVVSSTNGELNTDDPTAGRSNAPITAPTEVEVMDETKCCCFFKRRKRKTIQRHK

One may read the inhibition as the change of the read-out against control, counted positive when it falls. For `COc1cccc(-n2ncc3c(N/N=C/c4cccc(F)c4)ncnc32)c1`, the inhibition was -0.18% in [1]; -1.77% in assay [2]; 0.64% in assay [3]; 1.44% in assay [4]; 33% in assay [5]; 3.77% in assay [6]. Besides, the inhibition was 39.1% in [7], 0.9% in [8], 13% in assay [9] and 4% in assay [10].
For the molecule `Fc1cccc(COc2ccc(Nc3ncnc4cc(-c5ccc[nH]5)sc34)cc2Cl)c1`, the inhibition in assay [1] was -1.46%; in [2], -2.89%; in assay [3] it was -1.56%; in assay [4], -1.89%; in [5], 1.88%; in assay [6] it was -1.97%. Besides, the inhibition was -1.57% in assay [7], -0.46% in assay [8], 2.07% in assay [9] and 3.58% in assay [10].
As to `CCn1c(-c2nonc2N)nc2cnc(Oc3cccc(NC(=O)c4ccc(OCCN5CCOCC5)cc4)c3)cc21`, the inhibition in assay [1] is 3.09%; in [2], 1.57%; in assay [3], 1.58%; in assay [4] it was 0.45%; in assay [5] it was 3.69%; in assay [6], 2.58%. The inhibition was 7.1% in [7], 2.65% in assay [8], 5.1% in assay [9] and -0.07% in [10].
In the case of `NC(=O)c1cccc(Nc2nccc(Nc3cccc4[nH]ncc34)n2)c1`, the inhibition in assay [1] was 1.89%; in assay [2], -2.55%; in assay [3], 9.56%; in [4] it was 1.69%; in assay [5], 14.5%; in assay [6], 10.3%. The inhibition came out at 59.9% in [7], 3.38% in assay [8], 34.2% in [9] and 1.14% in assay [10].
On to `COc1cc(C)c(NC(=O)CN(C)C)cc1Nc1nc(Nc2cccc(F)c2C(N)=O)c2cc[nH]c2n1`, for which the inhibition was 20% in [1]; 1.69% in assay [2]; 20.6% in [3]; -0.88% in [4]; -1.98% in assay [5]; 0.1% in assay [6]. Also, the inhibition in assay [7] was -9.04%; in assay [8], -0.26%; in assay [9] it was 0.04%; in assay [10], -0.76%.
With `CS(=O)(=O)CCNCc1nc(-c2ccc3ncnc(Nc4ccc(F)c(Cl)c4)c3c2)cs1`, the inhibition in assay [1] is 0.64%; in assay [2] it was 2.39%; in assay [3], 3.39%; in assay [4] it was -1.31%; in assay [5] it was -0.06%; in assay [6], 0.75%. For the same molecule, the inhibition in assay [7] is 9.99%; in [8], 0.06%; in assay [9], 1.32%; in assay [10], 0.76%.
As for `CS(=O)(=O)CCN(CC#N)Cc1ccc(-c2ccc3ncnc(Nc4ccc(OCc5cccc(F)c5)c(Cl)c4)c3c2)o1`, the inhibition in [1] was -2.18%; in assay [2], -1.66%; in [3], -4.35%; in assay [4], -3.13%; in assay [5] it was -3.04%; in assay [6], -1.63%. Also, the inhibition in assay [7] was -2.87%; in assay [8], -2.44%; in assay [9], -4.09%; in [10], -2.24%.
For the molecule `Cc1cc(O)cc(C)c1/C=C/c1cncc(-c2nn[nH]n2)c1`, the inhibition in [1] was 3.73%; in [2], -0.15%; in [3], 1.13%; in assay [4], -2.89%; in assay [5], -3.31%; in assay [6], -1.42%. For the same molecule, the inhibition in assay [7] was determined as 2.36%; in assay [8], 0.42%; in [9], 0.7%; in [10], 2.82%.
With `CS(=O)(=O)CCNCc1ccc(-c2ccc3ncnc(Nc4ccc(OCc5cccc(F)c5)c(C(F)(F)F)c4)c3c2)o1`, the inhibition in assay [1] was 3.77%; in assay [2] it was 2.34%; in [3], 1.71%; in assay [4], -0.13%; in [5], 2%; in assay [6], 5.89%. For the same molecule, the inhibition in [7] was -0.79%; in assay [8] it was 1.93%; in assay [9], 3.21%; in assay [10], 2.34%.
Turning to `COC(=O)Nc1nc2cc(Oc3ccc(NC(=O)Nc4cccc(C(=O)O)c4)cc3)ccc2[nH]1`, the inhibition is -2.28% in assay [1]; -2.29% in assay [2]; -0.39% in [3]; -2.2% in [4]; 0.34% in assay [5]; -1.03% in [6]. Further, the inhibition in assay [7] was determined as 4.44%; in [8] it was 1.71%; in [9], 1.67%; in assay [10] it was 1.76%.
As for `CCc1cccc(NC(=O)Nc2ccc(Oc3ccc4nc(NC(=O)OC)[nH]c4c3)cc2)c1`, the inhibition in assay [1] was 0.48%; in assay [2] it was 0.13%; in [3] it was 2.93%; in [4], -1.03%; in assay [5], 0.5%; in assay [6], 0.71%. The inhibition was 1.95% in [7], 3.03% in assay [8], -0.35% in assay [9] and 1.01% in assay [10].
As to `COc1cc(C=NNc2ncnc3c2cnn3-c2ccccc2)ccc1O`, the inhibition worked out at 18.1% in assay [1]; 1.55% in [2]; 5.99% in assay [3]; 6.11% in assay [4]; 35.8% in assay [5]; 6.03% in assay [6]. Further, the inhibition in assay [7] is 42.1%; in [8], 2.88%; in [9], 13.7%; in assay [10], 2.09%.
`CN1CCC(C(=O)Nc2n[nH]c3nnc(-c4ccccc4)cc23)CC1`: the inhibition in assay [1] turned out to be 6.16%; in [2] it was 2.15%; in [3], 4.71%; in assay [4] it was 1.44%; in assay [5], 9.39%; in assay [6], 1.83%. Besides, the inhibition in [7] came to 5.99%; in [8], 5.55%; in [9] it was 7.79%; in assay [10], 5.12%.
In the case of `Cc1nnc(-c2ccc(C)c(-c3ccc(C(=O)Nc4cccc(C#N)c4)cc3)c2)o1`, the inhibition in assay [1] came out at 1.54%; in assay [2] it was 1.46%; in [3], 0.25%; in assay [4], 0.88%; in [5], 1.11%; in assay [6], 1.13%. The inhibition in [7] turned out to be 0.6%; in assay [8], 1.82%; in assay [9], 2.15%; in assay [10], 4.52%.
Turning to `NS(=O)(=O)c1cccc(-c2ccc3c(NC(=O)C4CC4)n[nH]c3c2)c1`, the inhibition was -1.38% in assay [1]; -0.89% in [2]; 2.47% in assay [3]; 0.37% in assay [4]; 1.15% in assay [5]; 0.27% in [6]. In addition, the inhibition in assay [7] is -6.96%; in [8] it was 0.15%; in [9], 3.36%; in assay [10] it was 0.71%.
In the case of `N#Cc1c(NC(=O)c2cccc3ccccc23)sc2c1CCCC2`, the inhibition in [1] is 3.02%; in assay [2], 2.06%; in assay [3] it was 2.66%; in [4], 1.07%; in [5] it was 5.24%; in [6], 4.98%. The inhibition in assay [7] came to 0.97%; in assay [8], 5.24%; in [9], 6.76%; in assay [10], 2.56%.
